# Measurements as given in paper PMC12529666, “Dysregulation of AGO2-miRNA dynamics underlies the AGO2-associated Lessel–Kreienkamp syndrome”.
# What was measured:
# Experiment in all cases: RNA Bind-n-Seq (nitrocellulose filter binding and sequencing); miR-122 guide loaded in AGO2; 60 min incubation; 30 mM Tris pH 8.0, 100 mM potassium acetate, 2 mM magnesium acetate, 0.5 mM TCEP, 0.005% NP-40, 0.01 mg/ml yeast tRNA; 3 nM AGO2-miR-122, 100 nM RNA library; 60; high values mean tight binding
# Settings in all cases: protein: recombinant; tags: His6 (N-terminal, pFastBac HTA)
# AGO2 L192P = AGO2 L192P (Homo sapiens, UniProt Q9UKV8 1-859, L192P;S387D;S824A;S828D;S831D;S834A)
# Procedure, shortened: (§1)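 His-tagged AGO2 was expressed in Sf9 insect cells by baculovirus, loaded with a synthetic guide RNA, and purified by Ni-NTA and a biotinylated capture oligo. Bound RNA was extracted, reverse-transcribed, barcode-amplified and Illumina-sequenced. Fold enrichment is each sequence's read fraction divided by its input-library read fraction.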
# AGO2 A367P = AGO2 A367P (Homo sapiens, UniProt Q9UKV8 1-859, A367P;S387D;S824A;S828D;S831D;S834A)
# Procedure, shortened: as §1
# AGO2 T357M = AGO2 T357M (Homo sapiens, UniProt Q9UKV8 1-859, T357M;S387D;S824A;S828D;S831D;S834A)
# Procedure, shortened: as §1
# AGO2 F182del = AGO2 F182del (Homo sapiens, UniProt Q9UKV8 1-859, S387D;S824A;S828D;S831D;S834A;del182-182)
# Procedure, shortened: as §1
# Sequence of AGO2 F182del (Q9UKV8 other isoform, or with tags, fused parts or gaps S387D;S824A;S828D;S831D;S834A;del182-182): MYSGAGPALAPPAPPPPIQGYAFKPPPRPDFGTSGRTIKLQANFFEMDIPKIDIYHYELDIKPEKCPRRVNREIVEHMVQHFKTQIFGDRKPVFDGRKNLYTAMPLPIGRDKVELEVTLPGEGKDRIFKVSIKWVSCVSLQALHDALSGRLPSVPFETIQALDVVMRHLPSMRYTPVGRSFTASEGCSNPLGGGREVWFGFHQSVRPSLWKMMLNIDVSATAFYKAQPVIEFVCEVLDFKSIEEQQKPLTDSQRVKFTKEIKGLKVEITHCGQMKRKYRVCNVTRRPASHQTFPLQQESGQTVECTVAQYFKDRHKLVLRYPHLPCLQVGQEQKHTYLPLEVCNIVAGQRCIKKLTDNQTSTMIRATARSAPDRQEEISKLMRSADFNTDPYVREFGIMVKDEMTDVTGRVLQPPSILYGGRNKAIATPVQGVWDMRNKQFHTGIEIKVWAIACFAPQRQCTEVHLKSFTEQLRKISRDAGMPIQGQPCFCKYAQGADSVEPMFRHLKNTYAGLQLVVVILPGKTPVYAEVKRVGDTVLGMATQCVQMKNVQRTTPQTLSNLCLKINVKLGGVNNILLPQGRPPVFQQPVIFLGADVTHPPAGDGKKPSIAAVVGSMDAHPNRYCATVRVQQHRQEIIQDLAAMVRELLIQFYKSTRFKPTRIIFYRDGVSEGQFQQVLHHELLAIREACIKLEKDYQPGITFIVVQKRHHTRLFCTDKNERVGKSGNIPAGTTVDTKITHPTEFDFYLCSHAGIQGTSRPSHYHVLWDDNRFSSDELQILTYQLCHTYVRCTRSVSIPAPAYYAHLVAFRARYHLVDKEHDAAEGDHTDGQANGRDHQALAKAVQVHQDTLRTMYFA
# Sequence of AGO2 L192P (Q9UKV8 whole entry L192P/S387D/S824A/S828D/S831D/S834A): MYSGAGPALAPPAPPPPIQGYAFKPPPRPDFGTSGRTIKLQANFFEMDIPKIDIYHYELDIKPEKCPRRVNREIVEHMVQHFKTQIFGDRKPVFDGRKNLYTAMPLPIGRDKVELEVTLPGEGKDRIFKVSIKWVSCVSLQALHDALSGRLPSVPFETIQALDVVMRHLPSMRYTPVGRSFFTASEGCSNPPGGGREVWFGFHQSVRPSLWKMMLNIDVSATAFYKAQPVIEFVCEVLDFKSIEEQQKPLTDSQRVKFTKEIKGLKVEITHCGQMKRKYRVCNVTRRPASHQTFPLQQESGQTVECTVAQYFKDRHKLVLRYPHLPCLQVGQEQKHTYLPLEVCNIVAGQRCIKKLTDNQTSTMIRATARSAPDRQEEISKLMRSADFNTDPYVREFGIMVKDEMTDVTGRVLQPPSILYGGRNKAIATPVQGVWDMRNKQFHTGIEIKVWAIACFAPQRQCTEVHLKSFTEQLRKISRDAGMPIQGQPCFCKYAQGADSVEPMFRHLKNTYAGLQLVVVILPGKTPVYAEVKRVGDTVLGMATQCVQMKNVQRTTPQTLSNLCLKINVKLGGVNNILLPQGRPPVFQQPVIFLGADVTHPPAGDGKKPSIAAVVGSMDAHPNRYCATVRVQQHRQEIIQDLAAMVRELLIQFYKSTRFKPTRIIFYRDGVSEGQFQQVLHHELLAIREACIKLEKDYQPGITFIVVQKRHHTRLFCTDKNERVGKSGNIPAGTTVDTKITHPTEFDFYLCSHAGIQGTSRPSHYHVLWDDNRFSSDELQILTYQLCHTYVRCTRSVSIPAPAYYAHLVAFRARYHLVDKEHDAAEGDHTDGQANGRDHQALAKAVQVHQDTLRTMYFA
# Sequence of AGO2 T357M (Q9UKV8 whole entry T357M/S387D/S824A/S828D/S831D/S834A): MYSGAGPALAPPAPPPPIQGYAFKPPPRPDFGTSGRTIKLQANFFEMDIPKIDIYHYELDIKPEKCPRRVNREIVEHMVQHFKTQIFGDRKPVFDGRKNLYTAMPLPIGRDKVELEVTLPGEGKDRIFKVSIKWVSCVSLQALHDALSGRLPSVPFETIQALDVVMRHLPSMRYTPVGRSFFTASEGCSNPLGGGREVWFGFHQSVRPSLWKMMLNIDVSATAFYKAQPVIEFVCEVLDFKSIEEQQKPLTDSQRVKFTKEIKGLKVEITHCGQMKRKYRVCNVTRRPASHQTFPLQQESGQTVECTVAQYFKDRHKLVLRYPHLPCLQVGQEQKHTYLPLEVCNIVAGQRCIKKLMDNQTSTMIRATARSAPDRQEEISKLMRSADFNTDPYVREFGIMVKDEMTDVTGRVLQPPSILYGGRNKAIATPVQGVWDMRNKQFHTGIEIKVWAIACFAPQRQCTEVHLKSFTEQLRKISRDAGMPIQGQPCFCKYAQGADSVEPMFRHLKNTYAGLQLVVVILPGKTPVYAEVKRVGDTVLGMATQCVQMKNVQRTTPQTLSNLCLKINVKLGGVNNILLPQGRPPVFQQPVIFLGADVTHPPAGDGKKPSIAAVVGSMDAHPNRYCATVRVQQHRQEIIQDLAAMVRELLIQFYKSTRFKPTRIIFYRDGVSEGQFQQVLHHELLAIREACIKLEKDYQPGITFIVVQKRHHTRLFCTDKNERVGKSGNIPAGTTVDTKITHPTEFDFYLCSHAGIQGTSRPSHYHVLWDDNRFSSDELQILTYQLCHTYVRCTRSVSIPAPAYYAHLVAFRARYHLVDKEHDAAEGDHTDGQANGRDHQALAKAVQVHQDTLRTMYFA
# Sequence of AGO2 A367P (Q9UKV8 whole entry A367P/S387D/S824A/S828D/S831D/S834A): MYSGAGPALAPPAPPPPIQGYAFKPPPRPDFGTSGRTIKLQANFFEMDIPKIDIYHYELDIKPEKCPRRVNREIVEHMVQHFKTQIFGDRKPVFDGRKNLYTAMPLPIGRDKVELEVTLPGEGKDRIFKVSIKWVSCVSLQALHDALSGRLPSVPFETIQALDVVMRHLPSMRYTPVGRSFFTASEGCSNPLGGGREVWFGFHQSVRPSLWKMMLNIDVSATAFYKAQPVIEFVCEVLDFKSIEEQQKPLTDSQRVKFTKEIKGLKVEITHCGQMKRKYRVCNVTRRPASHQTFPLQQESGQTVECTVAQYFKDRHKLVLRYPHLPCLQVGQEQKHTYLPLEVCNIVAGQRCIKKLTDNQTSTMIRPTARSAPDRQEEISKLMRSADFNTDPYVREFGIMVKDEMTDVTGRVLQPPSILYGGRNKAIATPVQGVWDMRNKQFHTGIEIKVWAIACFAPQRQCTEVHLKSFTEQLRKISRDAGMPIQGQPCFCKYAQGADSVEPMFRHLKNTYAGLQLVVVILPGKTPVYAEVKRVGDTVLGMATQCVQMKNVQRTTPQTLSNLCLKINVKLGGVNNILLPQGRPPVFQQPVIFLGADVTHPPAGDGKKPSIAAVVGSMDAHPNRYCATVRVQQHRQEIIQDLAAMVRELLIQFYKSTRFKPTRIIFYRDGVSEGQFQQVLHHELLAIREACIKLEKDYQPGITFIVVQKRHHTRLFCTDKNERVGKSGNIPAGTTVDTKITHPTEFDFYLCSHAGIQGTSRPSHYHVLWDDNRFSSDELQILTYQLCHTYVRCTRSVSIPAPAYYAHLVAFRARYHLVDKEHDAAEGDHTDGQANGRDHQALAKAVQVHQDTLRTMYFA
Binder,binding signal (AGO2 L192P),binding signal (AGO2 A367P),binding signal (AGO2 T357M),binding signal (AGO2 F182del)
"ACGTTCTA (ssRNA, constant regions annealed to DNA blockers; guide miR-122 5' phosphate) RNA 1: GAGUUCUACAGUCCGACGAUCCCAACACGUUCUACACCUGGAAUUCUCGGGUGCCAA RNA 2: UGGAGUGUGACAAUGGUGUUUG DNA 1: GATCGTCGGACTGTAGAACTC DNA 2: TTGGCACCCGAGAATTCCA",0.434 fold enrichment over input,0.184 fold enrichment over input,0.53 fold enrichment over input,0.195 fold enrichment over input
"GTGCCCCG (ssRNA, constant regions annealed to DNA blockers; guide miR-122 5' phosphate) RNA 1: GAGUUCUACAGUCCGACGAUCCCAACGUGCCCCGCACCUGGAAUUCUCGGGUGCCAA RNA 2: UGGAGUGUGACAAUGGUGUUUG DNA 1: GATCGTCGGACTGTAGAACTC DNA 2: TTGGCACCCGAGAATTCCA",0.406 fold enrichment over input,0.159 fold enrichment over input,0.568 fold enrichment over input,–
"GCACCCTA (ssRNA, constant regions annealed to DNA blockers; guide miR-122 5' phosphate) RNA 1: GAGUUCUACAGUCCGACGAUCCCAACGCACCCUACACCUGGAAUUCUCGGGUGCCAA RNA 2: UGGAGUGUGACAAUGGUGUUUG DNA 1: GATCGTCGGACTGTAGAACTC DNA 2: TTGGCACCCGAGAATTCCA",0.515 fold enrichment over input,0.214 fold enrichment over input,0.601 fold enrichment over input,0.327 fold enrichment over input
"GCGCCTTG (ssRNA, constant regions annealed to DNA blockers; guide miR-122 5' phosphate) RNA 1: GAGUUCUACAGUCCGACGAUCCCAACGCGCCUUGCACCUGGAAUUCUCGGGUGCCAA RNA 2: UGGAGUGUGACAAUGGUGUUUG DNA 1: GATCGTCGGACTGTAGAACTC DNA 2: TTGGCACCCGAGAATTCCA",0.365 fold enrichment over input,0.15 fold enrichment over input,0.532 fold enrichment over input,–
"GTATTCTG (ssRNA, constant regions annealed to DNA blockers; guide miR-122 5' phosphate) RNA 1: GAGUUCUACAGUCCGACGAUCCCAACGUAUUCUGCACCUGGAAUUCUCGGGUGCCAA RNA 2: UGGAGUGUGACAAUGGUGUUUG DNA 1: GATCGTCGGACTGTAGAACTC DNA 2: TTGGCACCCGAGAATTCCA",0.39 fold enrichment over input,0.139 fold enrichment over input,0.506 fold enrichment over input,–
"GCGTTTCG (ssRNA, constant regions annealed to DNA blockers; guide miR-122 5' phosphate) RNA 1: GAGUUCUACAGUCCGACGAUCCCAACGCGUUUCGCACCUGGAAUUCUCGGGUGCCAA RNA 2: UGGAGUGUGACAAUGGUGUUUG DNA 1: GATCGTCGGACTGTAGAACTC DNA 2: TTGGCACCCGAGAATTCCA",0.361 fold enrichment over input,0.139 fold enrichment over input,0.534 fold enrichment over input,–
"GCGCCTCG (ssRNA, constant regions annealed to DNA blockers; guide miR-122 5' phosphate) RNA 1: GAGUUCUACAGUCCGACGAUCCCAACGCGCCUCGCACCUGGAAUUCUCGGGUGCCAA RNA 2: UGGAGUGUGACAAUGGUGUUUG DNA 1: GATCGTCGGACTGTAGAACTC DNA 2: TTGGCACCCGAGAATTCCA",0.37 fold enrichment over input,0.145 fold enrichment over input,0.55 fold enrichment over input,–
"GCGCTCTG (ssRNA, constant regions annealed to DNA blockers; guide miR-122 5' phosphate) RNA 1: GAGUUCUACAGUCCGACGAUCCCAACGCGCUCUGCACCUGGAAUUCUCGGGUGCCAA RNA 2: UGGAGUGUGACAAUGGUGUUUG DNA 1: GATCGTCGGACTGTAGAACTC DNA 2: TTGGCACCCGAGAATTCCA",0.371 fold enrichment over input,0.163 fold enrichment over input,0.565 fold enrichment over input,–
"GCGTCCTG (ssRNA, constant regions annealed to DNA blockers; guide miR-122 5' phosphate) RNA 1: GAGUUCUACAGUCCGACGAUCCCAACGCGUCCUGCACCUGGAAUUCUCGGGUGCCAA RNA 2: UGGAGUGUGACAAUGGUGUUUG DNA 1: GATCGTCGGACTGTAGAACTC DNA 2: TTGGCACCCGAGAATTCCA",0.38 fold enrichment over input,0.156 fold enrichment over input,0.56 fold enrichment over input,–
"GTGCCTCG (ssRNA, constant regions annealed to DNA blockers; guide miR-122 5' phosphate) RNA 1: GAGUUCUACAGUCCGACGAUCCCAACGUGCCUCGCACCUGGAAUUCUCGGGUGCCAA RNA 2: UGGAGUGUGACAAUGGUGUUUG DNA 1: GATCGTCGGACTGTAGAACTC DNA 2: TTGGCACCCGAGAATTCCA",0.431 fold enrichment over input,0.162 fold enrichment over input,0.57 fold enrichment over input,–
"ATGCTCTA (ssRNA, constant regions annealed to DNA blockers; guide miR-122 5' phosphate) RNA 1: GAGUUCUACAGUCCGACGAUCCCAACAUGCUCUACACCUGGAAUUCUCGGGUGCCAA RNA 2: UGGAGUGUGACAAUGGUGUUUG DNA 1: GATCGTCGGACTGTAGAACTC DNA 2: TTGGCACCCGAGAATTCCA",0.443 fold enrichment over input,0.171 fold enrichment over input,0.526 fold enrichment over input,–
"ATATCTTG (ssRNA, constant regions annealed to DNA blockers; guide miR-122 5' phosphate) RNA 1: GAGUUCUACAGUCCGACGAUCCCAACAUAUCUUGCACCUGGAAUUCUCGGGUGCCAA RNA 2: UGGAGUGUGACAAUGGUGUUUG DNA 1: GATCGTCGGACTGTAGAACTC DNA 2: TTGGCACCCGAGAATTCCA",0.409 fold enrichment over input,0.138 fold enrichment over input,0.513 fold enrichment over input,–
"GTGCTTTA (ssRNA, constant regions annealed to DNA blockers; guide miR-122 5' phosphate) RNA 1: GAGUUCUACAGUCCGACGAUCCCAACGUGCUUUACACCUGGAAUUCUCGGGUGCCAA RNA 2: UGGAGUGUGACAAUGGUGUUUG DNA 1: GATCGTCGGACTGTAGAACTC DNA 2: TTGGCACCCGAGAATTCCA",0.489 fold enrichment over input,0.185 fold enrichment over input,0.644 fold enrichment over input,–
"GTACTTTG (ssRNA, constant regions annealed to DNA blockers; guide miR-122 5' phosphate) RNA 1: GAGUUCUACAGUCCGACGAUCCCAACGUACUUUGCACCUGGAAUUCUCGGGUGCCAA RNA 2: UGGAGUGUGACAAUGGUGUUUG DNA 1: GATCGTCGGACTGTAGAACTC DNA 2: TTGGCACCCGAGAATTCCA",0.365 fold enrichment over input,0.121 fold enrichment over input,0.46 fold enrichment over input,–
"ATGCCTTA (ssRNA, constant regions annealed to DNA blockers; guide miR-122 5' phosphate) RNA 1: GAGUUCUACAGUCCGACGAUCCCAACAUGCCUUACACCUGGAAUUCUCGGGUGCCAA RNA 2: UGGAGUGUGACAAUGGUGUUUG DNA 1: GATCGTCGGACTGTAGAACTC DNA 2: TTGGCACCCGAGAATTCCA",0.434 fold enrichment over input,0.179 fold enrichment over input,0.617 fold enrichment over input,–
"GCATCCCA (ssRNA, constant regions annealed to DNA blockers; guide miR-122 5' phosphate) RNA 1: GAGUUCUACAGUCCGACGAUCCCAACGCAUCCCACACCUGGAAUUCUCGGGUGCCAA RNA 2: UGGAGUGUGACAAUGGUGUUUG DNA 1: GATCGTCGGACTGTAGAACTC DNA 2: TTGGCACCCGAGAATTCCA",0.48 fold enrichment over input,0.201 fold enrichment over input,0.628 fold enrichment over input,0.282 fold enrichment over input
"ACGTCTCG (ssRNA, constant regions annealed to DNA blockers; guide miR-122 5' phosphate) RNA 1: GAGUUCUACAGUCCGACGAUCCCAACACGUCUCGCACCUGGAAUUCUCGGGUGCCAA RNA 2: UGGAGUGUGACAAUGGUGUUUG DNA 1: GATCGTCGGACTGTAGAACTC DNA 2: TTGGCACCCGAGAATTCCA",0.32 fold enrichment over input,0.146 fold enrichment over input,0.421 fold enrichment over input,–
"GCACCTCG (ssRNA, constant regions annealed to DNA blockers; guide miR-122 5' phosphate) RNA 1: GAGUUCUACAGUCCGACGAUCCCAACGCACCUCGCACCUGGAAUUCUCGGGUGCCAA RNA 2: UGGAGUGUGACAAUGGUGUUUG DNA 1: GATCGTCGGACTGTAGAACTC DNA 2: TTGGCACCCGAGAATTCCA",0.381 fold enrichment over input,0.15 fold enrichment over input,0.508 fold enrichment over input,–
"GTGCCTTG (ssRNA, constant regions annealed to DNA blockers; guide miR-122 5' phosphate) RNA 1: GAGUUCUACAGUCCGACGAUCCCAACGUGCCUUGCACCUGGAAUUCUCGGGUGCCAA RNA 2: UGGAGUGUGACAAUGGUGUUUG DNA 1: GATCGTCGGACTGTAGAACTC DNA 2: TTGGCACCCGAGAATTCCA",0.422 fold enrichment over input,0.159 fold enrichment over input,0.548 fold enrichment over input,–
"GCATCCTA (ssRNA, constant regions annealed to DNA blockers; guide miR-122 5' phosphate) RNA 1: GAGUUCUACAGUCCGACGAUCCCAACGCAUCCUACACCUGGAAUUCUCGGGUGCCAA RNA 2: UGGAGUGUGACAAUGGUGUUUG DNA 1: GATCGTCGGACTGTAGAACTC DNA 2: TTGGCACCCGAGAATTCCA",0.47 fold enrichment over input,0.168 fold enrichment over input,0.563 fold enrichment over input,–
"GCGTCCCG (ssRNA, constant regions annealed to DNA blockers; guide miR-122 5' phosphate) RNA 1: GAGUUCUACAGUCCGACGAUCCCAACGCGUCCCGCACCUGGAAUUCUCGGGUGCCAA RNA 2: UGGAGUGUGACAAUGGUGUUUG DNA 1: GATCGTCGGACTGTAGAACTC DNA 2: TTGGCACCCGAGAATTCCA",0.366 fold enrichment over input,0.15 fold enrichment over input,0.539 fold enrichment over input,–
"GCGTTTTA (ssRNA, constant regions annealed to DNA blockers; guide miR-122 5' phosphate) RNA 1: GAGUUCUACAGUCCGACGAUCCCAACGCGUUUUACACCUGGAAUUCUCGGGUGCCAA RNA 2: UGGAGUGUGACAAUGGUGUUUG DNA 1: GATCGTCGGACTGTAGAACTC DNA 2: TTGGCACCCGAGAATTCCA",0.484 fold enrichment over input,0.173 fold enrichment over input,0.582 fold enrichment over input,–
